Sampled rows, rich in hits. Any-hit rate of the full collection: about 4.2%.
D1 ag – human D1 receptor agonism. HEK293 T-REx D1 cells, calcium flux, agonist mode. activation, % at 2 µM. 1% of 360,000 active; in the data active means activation above about 30%; further: 0% is about no effect
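Tetracycline-induced HEK293 TREx D1 cells, force-coupled to calcium signalling, were dye-loaded with a no-wash calcium kit. Compound was pin-added after a 10 s baseline. Fluorescence was read kinetically at 1 cycle/s for 180 s, with calcium rises flagged as agonism.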
TRPV1 agonist – agonists of human vanilloid receptor 1 (TRPV1); activation, % at 8.33 µM; 0.19% of 320,000 active; TRPV1-expressing cells, Fluo-8 calcium influx, agonist mode; Q8NER1; AID 540275; in the data active means activation above about 80%; inconclusive means between about 30% and that limit; further: 0% is about no effect
Target sequence (Q8NER1 whole entry, looked up): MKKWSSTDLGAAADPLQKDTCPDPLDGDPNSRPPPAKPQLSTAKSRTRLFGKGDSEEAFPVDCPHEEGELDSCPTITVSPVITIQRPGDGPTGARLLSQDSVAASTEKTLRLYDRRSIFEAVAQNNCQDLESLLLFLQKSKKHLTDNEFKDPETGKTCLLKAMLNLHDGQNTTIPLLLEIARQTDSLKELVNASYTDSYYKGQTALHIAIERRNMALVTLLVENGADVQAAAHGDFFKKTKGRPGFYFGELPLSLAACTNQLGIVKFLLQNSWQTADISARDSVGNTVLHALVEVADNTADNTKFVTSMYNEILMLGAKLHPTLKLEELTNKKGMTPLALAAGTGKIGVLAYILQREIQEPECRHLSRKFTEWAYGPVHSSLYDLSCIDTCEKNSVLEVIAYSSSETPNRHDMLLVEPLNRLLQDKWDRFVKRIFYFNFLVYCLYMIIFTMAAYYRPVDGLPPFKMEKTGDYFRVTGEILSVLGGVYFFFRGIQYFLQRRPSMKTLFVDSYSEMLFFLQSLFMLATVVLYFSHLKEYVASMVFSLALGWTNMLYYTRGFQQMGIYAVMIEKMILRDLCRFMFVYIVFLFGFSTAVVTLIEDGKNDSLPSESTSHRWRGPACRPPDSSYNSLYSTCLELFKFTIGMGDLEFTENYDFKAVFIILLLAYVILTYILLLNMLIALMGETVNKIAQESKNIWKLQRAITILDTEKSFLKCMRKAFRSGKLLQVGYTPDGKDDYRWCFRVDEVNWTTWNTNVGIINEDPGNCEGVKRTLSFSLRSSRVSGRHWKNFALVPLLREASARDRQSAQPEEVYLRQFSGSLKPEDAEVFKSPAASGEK
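Fluo-8 calcium influx in TRPV1-expressing cells, kinetic read (ex 480/em 520 nm). Compound added and read 3 min for agonist activity, followed by capsaicin at EC20 final and 2 min further read for enhancement.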
D1 potentiator – enhances dopamine response at the human D1 receptor; P21728; HEK293 TREx D1 cells, calcium flux, dopamine EC20 potentiation; potentiation, % at 10 µM; 0.036% of 360,000 active; in the data active means potentiation above about 30%; further: 0% is about no effect
TRPV1 potentiator – human TRPV1 potentiation. Q8NER1. TRPV1-expressing cells, Fluo-8 calcium influx, capsaicin EC20 potentiation. potentiation, % at 8.33 µM. 0.02% of 320,000 active; in the data active means potentiation above about 80%; inconclusive means between about 30% and that limit; further: 0% is about no effect
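Fluo-8 calcium influx in TRPV1-expressing cells, kinetic read (ex 480/em 520 nm). Compound added and read 3 min for agonist activity, followed by capsaicin at EC20 final and 2 min further read for enhancement.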
D1 antag – antagonists of human D1 dopamine receptor | P21728 | HEK293 TREx D1 cells, calcium flux, dopamine EC80; hits give low values | activity change, negative = inhibition, % at 10 µM | 3.2% of 360,000 active | AID 504652; in the data active means activity change below about -30%; further: on the % scale 0 is the no-effect control and ±100 the full control effect
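Calcium flux readout: force-coupled, inducible Hek293 Trex D1 line, cells induced overnight at 30 C with tetracycline, dye-loaded 30–90 min at RT. Antagonism scored against EC80 dopamine challenge given 180 s after compound.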
The depositor's hits bear a star; i = inactive; ? = inconclusive; / = no result shown.

SMILES | D1 ag | TRPV1 agonist | D1 potentiator | TRPV1 potentiator | D1 antag
COc1ccc(-c2nc(CS(=O)(=O)CC(=O)NC3CCC(C)CC3)c(C)o2)cc1 (stereo unspecified) | 31* | -1 | -5 | -1 | -33*
COc1ccc(CNC(=O)c2ccc3nc(C(C)C)oc3c2)cc1OC | 7 | / | -2 | / | -29
CCOC(=O)C1C(=O)CC(C)(O)C(C(=O)OCC)C1c1ccc(Br)cc1 (stereo unspecified) | 7 | -4 | -10 | -1 | -30*
Cc1ccccc1N1CCN(CCCCN2C(=O)C3CCCN3C2=O)CC1 (stereo unspecified) | 7 | 4 | -11 | -16 | -57*
CCN1C/C(=C/c2ccc(N3CCOCC3)cc2)C(=O)/C(=C/c2ccc(N3CCOCC3)cc2)C1 | 88* | 12 | -6 | 8 | 5
O=C1S/C(=C\c2ccc(N3CCOCC3)o2)C(=O)N1c1ccccc1 | 159* | ? | 7 | 9 | 26
Cc1cccc(OCC(=O)N/N=C\c2cn(C)c3ccccc23)c1 | 22 | 1 | -1 | -1 | -34*
COc1ccccc1N(C(=O)c1ccncc1)c1nc(-c2ccc([N+](=O)[O-])cc2)cs1 | 4 | -6 | -2 | -30 | -38*
CC(=O)c1cccc(NC(=O)COC(=O)c2ccc(S(C)(=O)=O)c([N+](=O)[O-])c2)c1 | 2 | -1 | 0 | -3 | -34*
Cc1cccc(N2CCN(C(=O)CCC(=O)NNc3nc4ccccc4c4nc(C)nn34)CC2C)c1 (stereo unspecified) | 1 | / | -5 | / | -9
Cc1cc(C)c(Cn2c(C(O)c3ccccc3)nc3ccccc32)c(C)c1 (stereo unspecified) | 9 | / | -1 | / | 24
Cc1ccc(NC(=O)CSc2nc3nc(C)c(Br)cc3[nH]2)cc1F | 3 | 12 | -3 | 23 | -31*
CN(C)/C=C1/C(=O)N(c2ccc([N+](=O)[O-])cc2)N=C1c1ccccc1 | 12 | -3 | -3 | 4 | -8
O=C(COc1ccccc1)NC(=S)Nc1ccc2c3c(cccc13)CC2 | 4 | 3 | -4 | 3 | -2
O=C(Cn1cc(SCc2cccc(F)c2)c2ccccc21)N1CCCC1 | 7 | / | -2 | / | -5
CC(=O)NC(c1cc(Cl)c2cccnc2c1O)C(C)C (stereo unspecified) | 4 | -5 | 3 | 3 | -6
CC1CN(C(=O)Nc2ccc(C(=O)NCc3cccc(F)c3)cc2)c2ccccc2S1 (stereo unspecified) | 0 | / | 4 | / | -43*
CCN(CC)CCn1c2c(c(SCC(=O)Nc3cccc(C(F)(F)F)c3)nc1=O)CCC2 | 48* | / | -2 | / | /
CN(C)c1ccc(/C=C/c2nc3ccccc3c(=O)n2-c2ccc(C(=O)O)cc2)cc1 | 102* | ? | -5 | -14 | 2
Cc1cc(C)c(S(=O)(=O)NCc2ccc3c(c2)CCN3C(=O)c2ccccc2)c(C)c1 | 5 | / | -2 | / | 2
COCCCn1c(=O)/c(=C\c2ccccc2OC(F)F)s/c1=C(/C#N)C(N)=O | 3 | 3 | 0 | 8 | -7
Cc1cc(C)c2c(n1)SCCN2C(=O)Nc1ccc(C(=O)Nc2ccc(C(C)C)cc2)cc1 | 4 | / | -2 | / | -15
C/C(=N\NC(=O)CNc1cccc(C(F)(F)F)c1)c1cccs1 | 1 | 12 | 4 | -8 | -1
COC(=O)c1cc(Nc2nc3ccccc3nc2NS(=O)(=O)c2ccc(C)cc2)ccc1Cl | 17 | / | -4 | / | -31*
CCOc1ccccc1CNC(=O)CCn1ccc2cc(S(=O)(=O)N3CCC(C)CC3)ccc21 | 1 | / | 1 | / | 2
SMILES | D1 ag | TRPV1 agonist | D1 potentiator | TRPV1 potentiator | D1 antag
Nc1c(C(=O)c2ccccc2)sc2nsc(SCCN3CCOCC3)c12 | 194* | 106* | 4 | -5 | -42*
CCC(=O)N1CCc2cc(S(=O)(=O)NC(Cc3ccccc3)C(=O)NCc3ccc(F)cc3)ccc21 (stereo unspecified) | -1 | / | 0 | / | -12
COc1cc(Cl)c(NS(=O)(=O)c2ccc3[nH]c(=O)ccc3c2)c(OC)c1 | 1 | / | -4 | / | 10
CC(C)Cn1c(-c2ccco2)nc2c(c(=O)c3ccccc3n2C)c1=O | 6 | 22 | -5 | -18 | -17
Cc1ccc(C)c(N2CCN(S(=O)(=O)c3cc(C(=O)Nc4ccccc4C(F)(F)F)ccc3F)CC2)c1 | -3 | / | -2 | / | -14
O=C(Cc1ccc(F)cc1)NCCc1csc2nc(-c3ccccc3F)nn12 | -1 | / | 0 | / | 9
COc1ccc([S+](=O)([O-])N2CCN([S+](=O)([O-])c3ccc4c(c3)OCCO4)CC2)c(OC)c1 | 7 | / | 5 | / | -17
CCN(CC)CCCNC(=O)CSc1nc(-c2ccc(F)cc2)cc(C(F)(F)F)n1 | 15 | 1 | -4 | -2 | -41*
COC(=O)N/N=C(\C)c1ccccc1Br | -2 | -3 | -1 | -1 | -31*
Cc1ccc(-c2cc3ncc(C(=O)c4cc(Cl)c(C)cc4O)cn3n2)cc1 | 0 | / | -3 | / | 4
CCC(C)(C)NS(=O)(=O)c1cc(-c2cc(C)no2)ccc1C | 1 | / | 2 | / | -5
Cc1ccc(S(=O)(=O)N2CCC(=O)N(CCOC(=O)Nc3ccccc3C)CC2)cc1 | -4 | 1 | -6 | 4 | -31*
CC(OC(=O)c1ccc2ccccc2c1)C(=O)N(C)Cc1ccccc1 (stereo unspecified) | 3 | 1 | -1 | 4 | -24
Cc1cc(=O)oc2cc(OC(C)C(=O)NC3CCCC3)ccc12 (stereo unspecified) | 2 | 0 | -6 | -3 | -6
COCCCNC(=O)CS(=O)Cc1nc(-c2ccccc2C)oc1C (stereo unspecified) | 2 | 2 | -3 | 15 | -48*
O=C(Oc1ccc2cc(Br)ccc2c1)N1CCCCCC1 | 41* | 4 | -1 | 21 | -7
COc1cccc(CN2C(=O)c3ccccc3Sc3ccc(C(=O)N(C)Cc4ccccc4)cc32)c1 | 6 | / | -1 | / | -4
Cc1ccccc1CNC(=O)Cn1ncn2nc(-c3cccs3)cc2c1=O | 7 | / | 0 | / | -36*
O=C(Cn1c(SCC(=O)Nc2ccc(F)cc2)nc2ccccc21)NCc1ccc(F)cc1 | 4 | / | 0 | / | 1
C/C(=C1/C(=O)N(c2ccc([N+](=O)[O-])cc2)N=C1c1ccccc1)N(C)C | 34* | 1 | -5 | -4 | 0
COc1cc(C)cc2oc(=O)c(CC(=O)NCc3cccc(Cl)c3)c(C)c12 | 1 | / | 0 | / | 2
COc1ccc(C(=O)N2c3ccc(C)cc3C(C)(c3ccccc3)CC2(C)C)cc1 (stereo unspecified) | 0 | / | -2 | / | -3
Cc1ccc(NC(=O)CCCc2ccccc2)c([N+](=O)[O-])c1 | 2 | 15 | 0 | -10 | -48*
Cc1ccc(S(=O)(=O)Cc2ccc(C(=O)NCCc3ccc(Cl)cc3)o2)cc1 | 2 | / | 4 | / | -23
CC(=O)c1ccc(NC(=O)COc2ccccc2-c2nc(-c3ccc(C)cc3)no2)cc1 | -1 | / | 0 | / | -2
CCOC(=O)C1(CCc2ccccc2)CCN(Cc2ccc(C(=O)OC)cc2)CC1 | 8 | -1 | 2 | -7 | 1
c1ccc(COc2ccccc2CNc2nn[nH]n2)cc1 | 0 | 1 | 9 | -2 | -75*
O=C(O)c1ccc(Sc2ccccn2)c([N+](=O)[O-])c1 | 2 | 0 | 3 | 5 | -4
CCOC(=O)/C=C/C(=O)OCC(=O)Nc1ccc([N+](=O)[O-])cc1 | 9 | 18 | -6 | -11 | -33*

Assay outcomes: PubChem, National Center for Advancing Translational Sciences (NCATS)
